The values that follow come from the supplement of paper PMC9135407.

Where “and” joins values, the source holds several entries; their conditions need not be identical. Equal entries are not always repeated. Structures can show the parent of a compound that is named as a salt. Screen size: about 5,800 compounds; about 620 (11%) showed activity. Only a selection was taken, and actives are over-represented in it overall. A number with no mark means an inactive call.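 How the source made its calls: active = score above a cut-off or among the top three wells of a plate; in these data no inactive exceeds 0.85.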

The test system of the assay is primary human hepatic stellate cells (donor 1). Put plainly: scaled lipid accumulation score (0 = DMSO-like, 1 = nortriptyline-like); higher = stronger HSC inactivation (lipid re-accumulation), active = hit call of the paper. The settings on record: 48 h.
The mark [1] stands for this setting: library stock concentration: 1 mM.
Where [2] appears, read: library stock concentration: 10 mM.
The mark [3] stands for this setting: library stock concentration: 3.33 mM.
The mark [4] stands for this setting: library stock concentration: 80 uM.
Where [5] appears, read: library stock concentration: 400 uM.
The mark [6] stands for this setting: library stock concentration: 2 mM.
Where [7] appears, read: library stock concentration: 6.2 mM.
Where [8] appears, read: library stock concentration: 5.1 mM.
[9] abbreviates: library stock concentration: 13.5 mM.

For the compound `CCCCC/C=C\C/C=C\CCCC/C=C\CCCC(=O)O` [5(Z),11(Z),14(Z)-Eicosatrienoic Acid], the “scaled lipid accumulation score” value under setting [1] was not above 0.
For the compound `CC(S)C(=O)NCC(=O)O` (stereo not drawn), the “scaled lipid accumulation score” value under setting [2] was not above 0.
As to `CC(S)C(=O)NCC(=O)O` (stereo not drawn) [Tiopronin], the “scaled lipid accumulation score” value is, setting by setting: under setting [3], not above 0; under setting [2], not above 0.
`CCCCCCCC/C=C\CCCCCCCCCCCC(=O)O` [13(Z)-Docosenoic Acid]: the “scaled lipid accumulation score” value under setting [1] is 0.016.
`CCC(CO)Nc1nc(NCc2ccccc2)c2ncn(C(C)C)c2n1` [Roscovitine, (S)-Isomer]: the “scaled lipid accumulation score” value under setting [3] was not above 0.
As to `CC1(C)S[C@@H]2[C@H](/N=C/N3CCCCCC3)C(=O)N2[C@H]1C(=O)O`, the “scaled lipid accumulation score” value under setting [2] was not above 0.
In the case of `CCCCC[C@@](C)(O)/C=C/[C@H]1C=CC(=O)[C@@H]1C/C=C\CCCC(=O)O` [15(R)-15-methyl Prostaglandin A2], the “scaled lipid accumulation score” value under setting [1] was not above 0.
`CCCCc1c(-c2ccc(O)cc2)[nH]c2nccnc12` [Aloisine A, RP107]: under setting [3], the “scaled lipid accumulation score” value was not above 0.
As for `O=C(O)COc1cccc(-c2ocnc2-c2nc(-c3ccccc3)c(-c3ccccc3)o2)c1`, the “scaled lipid accumulation score” value under setting [2] is not above -0.006.
Consider `CN1CCN(C2=Nc3ccccc3Sc3ccc(Cl)cc32)CC1` [Clothiapine], for which the “scaled lipid accumulation score” value (library stock concentration: 5.8 mM) is 0.413.
In the case of `OCCOCCN1CCN(C2=Nc3ccccc3Sc3ccccc32)CC1` [Quetiapine], where the note is “library stock concentration: 5.2 mM”, the “scaled lipid accumulation score” value was not above 0.
As to `OCCOCCN1CCN(C2=Nc3ccccc3Sc3ccccc32)CC1` [Quetiapine fumarate], the “scaled lipid accumulation score” value (library stock concentration: 2.3 mM) was 0.28.
As for `OCCOCCN1CCN(C2=Nc3ccccc3Sc3ccccc32)CC1` [Quetiapine Fumarate], under setting [3], the “scaled lipid accumulation score” value is 0.061.
As for `O=C(O)C=CC(=O)O.OCCOCCN1CCN(C2=Nc3ccccc3Sc3ccccc32)CC1.OCCOCCN1CCN(C2=Nc3ccccc3Sc3ccccc32)CC1` [Quetiapine Fumarate], the “scaled lipid accumulation score” value under setting [2] was 1.06 (active).
For `OCCOCCN1CCN(C2=Nc3ccccc3Sc3ccccc32)CC1`, under setting [2], the “scaled lipid accumulation score” value is 0.251.
For the compound `CCCCC[C@@H](O)/C=C/[C@H]1C(=O)C[C@H](O)[C@@H]1C/C=C\CCCC(=O)O` [15(R)-Prostaglandin D2], the “scaled lipid accumulation score” value under setting [1] is not above 0.
For `O=C([O-])[C@H]1/C(=C/CO)O[C@@H]2CC(=O)N21.[Li+]` [Clavulanate lithium], the “scaled lipid accumulation score” value (library stock concentration: 9.7 mM) was not above 0.
For the compound `CCS(=O)(=O)Nc1ccc2[nH]c(O)c(C(=Nc3ccc(CN4CCCCC4)cc3)c3ccccc3)c2c1` [Hesperadin], the “scaled lipid accumulation score” value was not above 0 under setting [3] and 0.147 under setting [2].
On to `Cl.N=C(N)NCCC[C@H](N)C(=O)O`, for which the “scaled lipid accumulation score” value under setting [2] is not above 0.
Turning to `O=S(=O)(O)Oc1ccc(C(c2ccc(OS(=O)(=O)O)cc2)c2ccccn2)cc1` [Sodium Picosulfate], the “scaled lipid accumulation score” value reads like this: under setting [3], not above 0; under setting [2], not above -0.001.
With `Cc1ccc(C(=O)Nc2cccc(C(F)(F)F)c2)cc1Nc1nc(-c2cccnc2)nc2c1cnn2C` [listing 1 of 2 here], the “scaled lipid accumulation score” value runs as follows: under setting [3], 0.942 (active); under setting [2], 0.959 (active).
With `Cc1ccc(C(=O)Nc2cccc(C(F)(F)F)c2)cc1Nc1cncc(C(N)=O)c1`, the “scaled lipid accumulation score” value is not above 0 under setting [4], 0.035 under setting [5], not above 0 under setting [6] and 0.142 under setting [2].
On to `Cc1ccc(C(=O)Nc2cccc(C(F)(F)F)c2)cc1Nc1nc(-c2cccnc2)nc2c1cnn2C` [listing 2 of 2 here], for which the “scaled lipid accumulation score” value is not above -0.016 under setting [4], not above -0.016 under setting [5], not above -0.016 under setting [6] and 0.726 under setting [2].
Regarding `Nc1ncnc2c1ncn2[C@@H]1O[C@H](COP(=O)(O)CP(=O)(O)OP(=O)(O)O)[C@H](O)C1O` (stereo partly drawn) [alpha,beta-Methylene adenosine 5'-triphosphate dilithium], the “scaled lipid accumulation score” value under setting [2] was 0.242.
Turning to `CCCCC/C=C\C/C=C\C/C=C\C/C=C\CCCC(=O)S[C@H](COCCCCCCCCCCCCCCCC)COP(=O)([O-])OCC[N+](C)(C)C` [Arachidonoyl thio-PC], the “scaled lipid accumulation score” value under setting [1] is not above 0.
As to `CC(/C=C/C(=O)NO)=C\[C@@H](C)C(=O)c1ccc(N(C)C)cc1` [Trichostatin A], the “scaled lipid accumulation score” value under setting [1] is 0.793 (active).
`CC(/C=C/C(=O)NO)=C\[C@@H](C)C(=O)c1ccc(N(C)C)cc1` [Trichostatin-A]: the “scaled lipid accumulation score” value (library stock concentration: 16.5 mM) is 0.589.
Take `CC(C=CC(=O)NO)=CC(C)C(=O)c1ccc(N(C)C)cc1` (stereo not drawn) [Trichostatin A (TSA)]: the “scaled lipid accumulation score” value under setting [3] is 0.515 and the “scaled lipid accumulation score” value under setting [2] is 0.663.
With `CCCSc1nc(N[C@@H]2C[C@H]2c2ccc(F)c(F)c2)c2nnn([C@@H]3C[C@H](OCCO)[C@@H](O)[C@H]3O)c2n1` [Ticagrelor], the “scaled lipid accumulation score” value reads like this: under setting [3], not above 0; under setting [2], 0.193.
Regarding `CSc1nc(N)c2ncn([C@@H]3O[C@H](COP(=O)(O)OP(=O)(O)O)[C@H](O)C3O)c2n1` (stereo partly drawn), the “scaled lipid accumulation score” value under setting [2] was 0.082.
On to `CO/N=C1\C[C@]2(C[C@@H]3C[C@@H](C/C=C(\C)C[C@@H](C)/C=C/C=C4\CO[C@@H]5[C@H](O)C(C)=C[C@@H](C(=O)O3)[C@]45O)O2)O[C@H](/C(C)=C/C(C)C)[C@H]1C`, for which, under setting [2], the “scaled lipid accumulation score” value was not above 0.
On the same count and under the same terms, with `OC[C@H]1O[C@@H](n2cnc3c(N[C@H]4CCC[C@@H]4O)ncnc32)[C@@H](O)C1O` (stereo partly drawn) [Adenosine, N-(2-hydroxycyclopentyl)-, (1S-trans)- [CAS]] the figure was not above 0.
For `CN(C)CCC[C@@]1(c2ccc(F)cc2)OCc2cc(C#N)ccc21` [Escitalopram Oxalate], the “scaled lipid accumulation score” value reads like this: under setting [3], not above 0; under setting [2], 0.644.
As for `CN(C)CCCC1(c2ccc(F)cc2)OCc2cc(C#N)ccc21` (stereo not drawn) [Citalopram], the “scaled lipid accumulation score” value under setting [7] is 0.446 and 0.566; the “scaled lipid accumulation score” value under setting [2] was 0.51.
On to `Br.CN(C)CCCC1(c2ccc(F)cc2)OCc2cc(C#N)ccc21` (stereo not drawn) [Citalopram hydrobromide], for which, under setting [2], the “scaled lipid accumulation score” value was 0.952 (active).
As for `CN(C)CCC[C@@]1(c2ccc(F)cc2)OCc2cc(C#N)ccc21` [Escitalopram], under setting [7], the “scaled lipid accumulation score” value is 0.197.
For the compound `CN(C)CCC[C@@]1(c2ccc(F)cc2)OCc2cc(C#N)ccc21`, the “scaled lipid accumulation score” value under setting [2] is 0.614.
`CN(C)CCCC1(c2ccc(F)cc2)OCc2cc(C#N)ccc21` (stereo not drawn) [Citalopram hydrobromide]: under setting [2], the “scaled lipid accumulation score” value was 0.259 and 0.597.
Turning to `CN(C)CCCC1(c2ccc(F)cc2)OCc2cc(C#N)ccc21` (stereo not drawn) [Citalopram Hydrobromide], the “scaled lipid accumulation score” value was not above 0.
`CCCCCCCCC#CCC#CCC#CCCCC(=O)O` [5,8,11-Eicosatriynoic Acid]: the “scaled lipid accumulation score” value under setting [1] was 0.059.
For `CCCCCCCCC#CCC#CCC#CCCCC(=O)O` [5,8,11-Eicosatriynoic acid], the “scaled lipid accumulation score” value under setting [1] is not above -0.021.
`CCCCCCCCCCCCCCCC(=O)N[C@@H](COP(=O)(O)O)C(=O)O`: the “scaled lipid accumulation score” value under setting [1] was not above -0.021.
Consider `O=C(CCc1ccncc1)NNC(=O)N1Cc2ccccc2Oc2ccc(Cl)cc21`, for which the “scaled lipid accumulation score” value under setting [2] is 0.105.
Consider `CN(C)CC[C@@H](c1ccc(Cl)cc1)c1ccccn1` [Chlorpheniramine (s) maleate], for which the “scaled lipid accumulation score” value under setting [8] is 0.181 and the “scaled lipid accumulation score” value under setting [2] was 0.005.
As to `CN(C)CCC(c1ccc(Cl)cc1)c1ccccn1` (stereo not drawn) [Chlorpheniramine maleate], the “scaled lipid accumulation score” value was 0.469. For the same compound, the “scaled lipid accumulation score” value (library stock concentration: 7.3 mM) was 0.251.
`CN(C)CCC(c1ccc(Br)cc1)c1ccccn1` (stereo not drawn) [Brompheniramine maleate]: the “scaled lipid accumulation score” value is 0.343. Further, under setting [2], the “scaled lipid accumulation score” value was 0.275.
As for `CN(C)CC[C@@H](c1ccc(Cl)cc1)c1ccccn1` [Dexchlorpheniramine maleate], the “scaled lipid accumulation score” value under setting [8] is not above 0.
For the compound `CN(C)CCC(c1ccc(Br)cc1)c1ccccn1` (single isomer, unassigned; (+)) [(+)-Brompheniramine maleate], the “scaled lipid accumulation score” value under setting [2] was 0.351.
Consider `CN(C)CCC(c1ccc(Cl)cc1)c1ccccn1` (stereo not drawn) [Chlorpheniramine], for which the “scaled lipid accumulation score” value under setting [2] is not above 0.
Regarding `CN(C)CC[C@@H](c1ccc(Cl)cc1)c1ccccn1`, the “scaled lipid accumulation score” value under setting [2] is 0.377.
The same measure, in the same setting: next, `CN(C)CCC(c1ccc(Br)cc1)c1ccccn1.O=C(O)/C=C\C(=O)O` (stereo not drawn): 0.9 (active).
With `CN(C)CCC(c1ccc(Br)cc1)c1ccccn1` (stereo not drawn) [Brompheniramine hydrogen maleate], the “scaled lipid accumulation score” value runs as follows: under setting [3], 0.182; under setting [2], 0.583.
`CN(C)CCC(c1ccc(Cl)cc1)c1ccccn1` (stereo not drawn) [Chlorpheniramine Maleate]: the “scaled lipid accumulation score” value runs as follows: under setting [3], 0.106; under setting [2], not above 0.
For the compound `CN(C)CCC(c1ccc(Cl)cc1)c1ccccn1.O=C(O)/C=C\C(=O)O` (stereo not drawn), under setting [2], the “scaled lipid accumulation score” value is 0.891 (active).
With `CCOc1nc2cccc(C(=O)OC(C)OC(=O)OC3CCCCC3)c2n1Cc1ccc(-c2ccccc2-c2nn[nH]n2)cc1` (stereo not drawn) [Candesartan Cilexetil], the “scaled lipid accumulation score” value was not above 0 under setting [3] and not above 0 under setting [2].
Consider `CCOc1nc2cccc(C(=O)OC(C)OC(=O)OC3CCCCC3)c2n1Cc1ccc(-c2ccccc2-c2nn[nH]n2)cc1` (stereo not drawn) [Candesartan cilextil], for which the “scaled lipid accumulation score” value under setting [2] was not above -0.027.
Take `C/C=C/c1ccc(OC)cc1` [Anethole]: the “scaled lipid accumulation score” value by setting is: under setting [2], 0.104; under setting [9], not above 0.
With `C/C=C/c1ccc(OC)cc1` [Anethole, trans-], under setting [9], the “scaled lipid accumulation score” value is not above -0.006.
Turning to `CCCCC/C=C\C\C=C/C=C/C=C/[C@@H](SC[C@H](N)C(=O)O)[C@@H](O)CCCC(=O)O` [Leukotriene E4], for the setting “library stock concentration: 100 uM”, the “scaled lipid accumulation score” value was 0.015.
As for `C[C@]1(c2nc3c(C(N)=O)cccc3[nH]2)CCCN1` [Veliparib (ABT-888)], the “scaled lipid accumulation score” value reads like this: under setting [3], not above 0; under setting [2], not above 0.
In the case of `C[C@]1(c2nc3c(C(N)=O)cccc3[nH]2)CCCN1` [Veliparib], the “scaled lipid accumulation score” value runs as follows: under setting [4], 0.0075; under setting [5], not above -0.0045; under setting [6], not above -0.0045; under setting [2], not above -0.0045.
On to `CCCCCCCC/C=C\C/C=C\C/C=C\CCCC(=O)O` [Mead acid (20:3 n-9)], for which the “scaled lipid accumulation score” value under setting [1] is 0.025.
Consider `NC(=O)CCC/C=C\C[C@@H]1[C@@H](/C=C/[C@@H](O)CCc2ccccc2)[C@H](O)C[C@@H]1O` [17-phenyl trinor Prostaglandin F2.alpha. amide], for which, under setting [1], the “scaled lipid accumulation score” value was not above 0.
